# Data as given in publication PMC11062922 (Nature Chemical Biology, 2023).
# Read-outs that look alike come from different tables or passages of the source.
# Tests used:
# AAK1 = system: AAK1; design: species or system human, MV4-11 + K-562 + COLO205 + SK-N-BE2 + OVCAR-8; settings: read-out: apparent Kd, n = 1
# Q6ZSR9 = Q6ZSR9 (human, UniProt Q6ZSR9); design: species or system MV4-11 + K-562 + COLO205 + SK-N-BE2 + OVCAR-8; settings: read-out: apparent Kd, n = 1
# CLK1 = system: CLK1; design: species or system human, MV4-11 + K-562 + COLO205 + SK-N-BE2 + OVCAR-8; settings: read-out: apparent Kd, compound concentrations: 100 nM and 1000 nM (sheet 'Samples'), n = 1
# CLK4 = system: CLK4; design: species or system human, MV4-11 + K-562 + COLO205 + SK-N-BE2 + OVCAR-8; settings: read-out: apparent Kd, compound concentrations: 100 nM and 1000 nM (sheet 'Samples'), n = 1
# CSNK2A1;CSNK2A3 = system: CSNK2A1;CSNK2A3; design: species or system human, MV4-11 + K-562 + COLO205 + SK-N-BE2 + OVCAR-8; settings: read-out: apparent Kd, n = 1
# CSNK2A2 = system: CSNK2A2; design: species or system human, MV4-11 + K-562 + COLO205 + SK-N-BE2 + OVCAR-8; settings: read-out: apparent Kd, compound concentrations: 100 nM and 1000 nM (sheet 'Samples'), n = 1
# RIPK2 = system: RIPK2; design: species or system human, MV4-11 + K-562 + COLO205 + SK-N-BE2 + OVCAR-8; settings: read-out: apparent Kd, compound concentrations: 100 nM and 1000 nM (sheet 'Samples'), n = 1
# FYN = system: FYN; design: species or system human, MV4-11 + K-562 + COLO205 + SK-N-BE2 + OVCAR-8; settings: read-out: apparent Kd; compound concentrations:100 nM and 1000 nM (sheet 'Samples'); n = 1
# LCK = system: LCK; design: species or system human, MV4-11 + K-562 + COLO205 + SK-N-BE2 + OVCAR-8; settings: read-out: apparent Kd; compound concentrations:100 nM and 1000 nM (sheet 'Samples'); n = 1
# ABL1 = system: ABL1; design: species or system human, MV4-11 + K-562 + COLO205 + SK-N-BE2 + OVCAR-8; settings: read-out: apparent Kd; compound concentrations: 100 nM and 1000 nM (sheet 'Samples'), CATDS: 7.2174093506066003E-2; n = 1
# ABL2 = system: ABL2; design: species or system human, MV4-11 + K-562 + COLO205 + SK-N-BE2 + OVCAR-8; settings: read-out: apparent Kd; compound concentrations: 100 nM and 1000 nM (sheet 'Samples'), CATDS: 3.8634429049696897E-2; n = 1
# BCR = system: BCR; design: species or system human, MV4-11 + K-562 + COLO205 + SK-N-BE2 + OVCAR-8; settings: read-out: apparent Kd; compound concentrations: 100 nM and 1000 nM (sheet 'Samples'), CATDS: 0.110130424240114; n = 1
# GAK = system: GAK; design: species or system human, MV4-11 + K-562 + COLO205 + SK-N-BE2 + OVCAR-8; settings: read-out: apparent Kd; compound concentrations: 100 nM and 1000 nM (sheet 'Samples'), CATDS: 2.92049494926887E-2; n = 1
# [1] = compound concentrations:100 nM and 1000 nM (sheet 'Samples')
# Q6ZSR9, sequence (Q6ZSR9 whole entry, looked up): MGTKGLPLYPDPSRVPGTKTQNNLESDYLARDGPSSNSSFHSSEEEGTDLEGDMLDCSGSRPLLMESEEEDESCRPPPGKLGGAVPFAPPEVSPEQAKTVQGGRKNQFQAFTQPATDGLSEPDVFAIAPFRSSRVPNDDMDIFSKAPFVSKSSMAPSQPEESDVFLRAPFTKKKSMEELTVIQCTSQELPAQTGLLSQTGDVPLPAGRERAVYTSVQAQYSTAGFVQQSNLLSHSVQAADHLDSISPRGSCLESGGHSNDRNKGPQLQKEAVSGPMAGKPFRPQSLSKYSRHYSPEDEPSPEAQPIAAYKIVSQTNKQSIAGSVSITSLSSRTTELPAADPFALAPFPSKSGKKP
compound,measurement,setting,value
COc1cc(Nc2nccc(N3CCC(NC(=O)C4COc5ccccc5O4)C3)n2)cc(OC)c1OC (stereo not shown) [GSK1379761A],potency estimated from few doses,"AAK1; compound concentrations: 100 nM and 1000 nM (sheet 'Samples'), CATDS: 0.26357344915845798",1.12 µM
same,potency estimated from few doses,"Q6ZSR9; compound concentrations: 100 nM and 1000 nM (sheet 'Samples'), CATDS: 0.25714063136794202",1.17 µM
COc1cc(Nc2nccc(N3CCC(NC(=O)c4cccc(C#N)c4)C3)n2)cc(OC)c1OC (stereo not shown) [GSK1379751A],potency estimated from few doses,"AAK1; compound concentrations: 100 nM and 1000 nM (sheet 'Samples'), CATDS: 0.20949591044902",0.786 µM
same,potency estimated from few doses,"Q6ZSR9; compound concentrations: 100 nM and 1000 nM (sheet 'Samples'), CATDS: 0.206433255862257",0.81 µM
O=C1N=C(NCCc2cccc(Cl)c2)S/C1=C\c1ccc2ncccc2c1 [RO4509201-000],potency estimated from few doses,"AAK1; compound concentrations: 100 nM and 1000 nM (sheet 'Samples'), CATDS: 5.6248629663802403E-2",1.64 µM
same,potency estimated from few doses,CLK1; CATDS: 0.11223755313714801,0.275 µM
same,potency estimated from few doses,CLK4; CATDS: 0.15614566648302999,0.153 µM
same,potency estimated from few doses,"CSNK2A1;CSNK2A3; compound concentrations: 100 nM and 1000 nM (sheet 'Samples'), CATDS: 0.170383689424982",0.133 µM
same,potency estimated from few doses,CSNK2A2; CATDS: 0.201313292648233,0.103 µM
Cn1cc(C2=C(c3cn(CCCO)c4ccccc34)C(=O)NC2=O)c2ccccc21 [RO0317377-000],potency estimated from few doses,"AAK1; compound concentrations: 100 nM and 1000 nM (sheet 'Samples'), CATDS: 0.115071291343016",1.3 µM
same,potency estimated from few doses,"Q6ZSR9; compound concentrations: 100 nM and 1000 nM (sheet 'Samples'), CATDS: 0.107617362332997",1.54 µM
CNC1=NC(=O)/C(=C/c2ccc3ncccc3c2)S1 [RO4595949-000],potency estimated from few doses,"AAK1; compound concentrations: 100 nM and 1000 nM (sheet 'Samples'), CATDS: 6.4601129134093493E-2",0.737 µM
same,potency estimated from few doses,CLK1; CATDS: 0.21110804330204799,0.0685 µM
same,potency estimated from few doses,CLK4; CATDS: 7.8220573800827503E-2,0.429 µM
same,potency estimated from few doses,"CSNK2A1;CSNK2A3; compound concentrations: 100 nM and 1000 nM (sheet 'Samples'), CATDS: 0.13596728585800399",0.136 µM
same,potency estimated from few doses,CSNK2A2; CATDS: 0.13149975380310699,0.144 µM
same,potency estimated from few doses,"Q6ZSR9; compound concentrations: 100 nM and 1000 nM (sheet 'Samples'), CATDS: 0.14278895493122401",0.125 µM
O=C1N=C(NCCc2ccccn2)S/C1=C\c1ccc2ncccc2c1 [RO4508346-000],potency estimated from few doses,"AAK1; compound concentrations: 100 nM and 1000 nM (sheet 'Samples'), CATDS: 8.8556384492670503E-2",0.711 µM
same,potency estimated from few doses,CLK1; CATDS: 0.10354679729128299,0.485 µM
same,potency estimated from few doses,CLK4; CATDS: 0.116533275678242,0.377 µM
same,potency estimated from few doses,"CSNK2A1;CSNK2A3; compound concentrations: 100 nM and 1000 nM (sheet 'Samples'), CATDS: 0.14119727464160201",0.262 µM
same,potency estimated from few doses,CSNK2A2; CATDS: 0.15250276369697799,0.229 µM
same,potency estimated from few doses,"Q6ZSR9; compound concentrations: 100 nM and 1000 nM (sheet 'Samples'), CATDS: 9.3045263541922094E-2",0.625 µM
same,potency estimated from few doses,RIPK2; CATDS: 9.0933210372185796E-2,0.663 µM
Cc1cccc(-c2cc(-c3c[nH]nc3-c3ccccn3)ccn2)c1 [GW679395X],potency estimated from few doses,CSNK2A1;CSNK2A3; [1],2.12 µM
same,potency estimated from few doses,FYN,1.29 µM
same,potency estimated from few doses,LCK,1.33 µM
COc1cccc(-n2ncc3c(N/N=C/c4ccc(C(=O)NCCN(C)C)cc4)ncnc32)c1.Cl [GW784307A],potency estimated from few doses,ABL1,0.114 µM
same,potency estimated from few doses,ABL2,0.479 µM
same,potency estimated from few doses,BCR,0.0534 µM
same,potency estimated from few doses,CLK1; CATDS: 2.9878019560437799E-2,1.06 µM
same,potency estimated from few doses,CLK4; CATDS: 3.0333782570854902E-2,1.01 µM
same,potency estimated from few doses,"CSNK2A1;CSNK2A3; compound concentrations: 100 nM and 1000 nM (sheet 'Samples'), CATDS: 5.2102189470279198E-2",0.227 µM
same,potency estimated from few doses,CSNK2A2; CATDS: 8.6711561514054597E-2,0.0809 µM
same,potency estimated from few doses,GAK,1.16 µM
O=C1N=C(NCCc2cccc(F)c2)S/C1=C\c1ccc2ncccc2c1 [RO4508344-000],potency estimated from few doses,"AAK1; compound concentrations: 100 nM and 1000 nM (sheet 'Samples'), CATDS: 0.102414054055007",0.806 µM
same,potency estimated from few doses,CLK1; CATDS: 0.18459427931802,0.278 µM
same,potency estimated from few doses,CLK4; CATDS: 0.11348899784144,0.644 µM
same,potency estimated from few doses,"CSNK2A1;CSNK2A3; compound concentrations: 100 nM and 1000 nM (sheet 'Samples'), CATDS: 0.10848766260937499",0.709 µM
same,potency estimated from few doses,CSNK2A2; CATDS: 0.12392603207531599,0.541 µM
same,potency estimated from few doses,"Q6ZSR9; compound concentrations: 100 nM and 1000 nM (sheet 'Samples'), CATDS: 9.5289389413805506E-2",0.958 µM
CC(C)c1cc(-c2ccc3c(N)n[nH]c3c2)nc(N)n1 [GSK2250882A],potency estimated from few doses,AAK1; [1],0.838 µM
same,potency estimated from few doses,Q6ZSR9; [1],1.37 µM
O=C1N=C(NCC(CO)c2ccccc2)S/C1=C\c1ccc2ncccc2c1 (stereo not shown) [RO4582641-000],potency estimated from few doses,"AAK1; compound concentrations: 100 nM and 1000 nM (sheet 'Samples'), CATDS: 0.17753366584660099",0.0894 µM
same,potency estimated from few doses,CLK1; CATDS: 0.190725453373879,0.0796 µM
same,potency estimated from few doses,CLK4; CATDS: 7.8741262727809305E-2,0.59 µM
same,potency estimated from few doses,"CSNK2A1;CSNK2A3; compound concentrations: 100 nM and 1000 nM (sheet 'Samples'), CATDS: 0.138008161076002",0.14 µM
same,potency estimated from few doses,CSNK2A2; CATDS: 0.126393310474474,0.167 µM
same,potency estimated from few doses,"Q6ZSR9; compound concentrations: 100 nM and 1000 nM (sheet 'Samples'), CATDS: 0.16856489309537501",0.0976 µM
same,potency estimated from few doses,RIPK2; CATDS: 7.9715899202970897E-2,0.565 µM
O=C1N=C(NCc2ccccc2Cl)S/C1=C\c1ccc2ncccc2c1 [RO4506917-000],potency estimated from few doses,"AAK1; compound concentrations: 100 nM and 1000 nM (sheet 'Samples'), CATDS: 0.11408276718016799",0.696 µM
same,potency estimated from few doses,CLK1; CATDS: 0.13615422717459799,0.443 µM
same,potency estimated from few doses,CLK4; CATDS: 0.16237253930463899,0.307 µM
same,potency estimated from few doses,"CSNK2A1;CSNK2A3; compound concentrations: 100 nM and 1000 nM (sheet 'Samples'), CATDS: 0.21358904197946299",0.19 µM
same,potency estimated from few doses,CSNK2A2; CATDS: 0.17001055355195799,0.281 µM
same,potency estimated from few doses,"Q6ZSR9; compound concentrations: 100 nM and 1000 nM (sheet 'Samples'), CATDS: 9.7347252089560202E-2",1.19 µM
Cc1cccc(Nc2nc(NCCN)ncc2C(N)=O)c1 [GSK1292139B],potency estimated from few doses,"AAK1; compound concentrations: 100 nM and 1000 nM (sheet 'Samples'), CATDS: 0.21003536001632001",0.164 µM
same,potency estimated from few doses,"Q6ZSR9; compound concentrations: 100 nM and 1000 nM (sheet 'Samples'), CATDS: 0.320838512301937",0.088 µM
